# Measurements from PubChem BioAssay.
# Active and inactive are the calls of the source.
# How the values were obtained:
# [1] = test system: PRMT1 (protein arginine N-methyltransferase 1); assay: small molecules binding arginine methyltransferase PRMT1 – biochemical, small-molecule microarray, 635 nm fluorescence, primary screen (AID 1088); conditions: higher = more signal;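 note: binding of Prmt1 protein to compounds spotted on small-molecule microarray slides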
# [2] = growth effects on S. cerevisiae YJM789 – YJM789 clinical isolate, OD600, 24 h, basal, primary screen (AID 1089); conditions: higher = more signal, called active from +8 up or from −8 down;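 note: growth of clinical yeast isolate S. cerevisiae YJM 789 seeded 1000 cells per well; test concentration not given here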
# [3] = S. pombe growth modifiers, basal conditions – strain 972, OD600, 24 h, no modulator, primary screen (AID 1090);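 note: basal condition with compound alone and no growth modifier present; test concentration not given here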; conditions: S. pombe 972 growth, higher = more signal, called active from +8 up or from −8 down
# [4] = budding yeast growth modifiers under rapamycin – strain BY4716, OD600, 96 h, primary screen (AID 1091); note: test concentration not given here; conditions: S. cerevisiae BY4716 + rapamycin, higher = more signal, called active from +8 up or from −8 down
# [5] = target: Torsin-1A-interacting protein 2 (Homo sapiens) (UniProt Q8NFQ8); assay: small molecules binding lysate-expressed LULL1 – cell lysate, human LULL1 lysate, 635/667 nm fluorescence, primary screen (AID 1092); conditions: small-molecule microarray, hLULL1 lysate binding, 635 nm fluorescence; higher = more signal;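 note: probe is lysate of COS7 cells overexpressing human LULL1; score merges per-feature 667 nm fluorescence with signal-to-noise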
# Chain of Torsin-1A-interacting protein 2 (Homo sapiens) (Q8NFQ8 whole entry, looked up): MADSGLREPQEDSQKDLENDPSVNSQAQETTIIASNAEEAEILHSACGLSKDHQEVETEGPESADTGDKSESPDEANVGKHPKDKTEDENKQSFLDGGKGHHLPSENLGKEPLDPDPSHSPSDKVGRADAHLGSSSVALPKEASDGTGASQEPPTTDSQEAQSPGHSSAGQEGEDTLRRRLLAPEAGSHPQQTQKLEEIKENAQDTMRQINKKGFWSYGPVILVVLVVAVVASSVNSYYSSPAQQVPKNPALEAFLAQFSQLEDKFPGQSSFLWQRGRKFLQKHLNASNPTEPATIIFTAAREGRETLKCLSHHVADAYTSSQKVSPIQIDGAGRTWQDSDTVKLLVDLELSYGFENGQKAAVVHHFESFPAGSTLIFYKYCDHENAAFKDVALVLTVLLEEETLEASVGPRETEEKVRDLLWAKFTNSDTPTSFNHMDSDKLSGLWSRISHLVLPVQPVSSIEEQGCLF
# [6] = optical density change of DRC41 E. coli – strain DRC41, OD650, 24 h, E. coli filamentation project, primary screen (AID 1093);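 note: MC1000 strain lacking acrAB efflux and sulA so SOS filamentation is blocked; test concentration not given here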; conditions: E. coli DRC41 growth, higher = more signal, called active from +8 up or from −8 down
# [7] = probe aLefty2 binding to arrayed compounds – biochemical, biotinylated probe, 635/667 nm fluorescence, primary screen (AID 1094); conditions: small-molecule microarray, higher = more signal;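 note: score merges spot fluorescence near 667 nm with spot signal-to-noise ratio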
# [8] = test system: Noggin (protein binding on small-molecule microarray); assay: small molecules binding Noggin protein – biochemical, 635/667 nm fluorescence, primary screen (AID 1095); conditions: 635 nm fluorescence, higher = more signal;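 note: score merges 667 nm feature fluorescence with signal to noise over triplicate slides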
# [9] = target: Neurogenic locus notch homolog protein 3 (Homo sapiens) (UniProt Q9UM47); assay: small molecules binding NOTCH3 protein – biochemical, 635/667 nm fluorescence, primary screen (AID 1096); conditions: small-molecule microarray, 635 nm fluorescence, higher = more signal
# Chain of Neurogenic locus notch homolog protein 3 (Homo sapiens) (Q9UM47 whole entry, looked up): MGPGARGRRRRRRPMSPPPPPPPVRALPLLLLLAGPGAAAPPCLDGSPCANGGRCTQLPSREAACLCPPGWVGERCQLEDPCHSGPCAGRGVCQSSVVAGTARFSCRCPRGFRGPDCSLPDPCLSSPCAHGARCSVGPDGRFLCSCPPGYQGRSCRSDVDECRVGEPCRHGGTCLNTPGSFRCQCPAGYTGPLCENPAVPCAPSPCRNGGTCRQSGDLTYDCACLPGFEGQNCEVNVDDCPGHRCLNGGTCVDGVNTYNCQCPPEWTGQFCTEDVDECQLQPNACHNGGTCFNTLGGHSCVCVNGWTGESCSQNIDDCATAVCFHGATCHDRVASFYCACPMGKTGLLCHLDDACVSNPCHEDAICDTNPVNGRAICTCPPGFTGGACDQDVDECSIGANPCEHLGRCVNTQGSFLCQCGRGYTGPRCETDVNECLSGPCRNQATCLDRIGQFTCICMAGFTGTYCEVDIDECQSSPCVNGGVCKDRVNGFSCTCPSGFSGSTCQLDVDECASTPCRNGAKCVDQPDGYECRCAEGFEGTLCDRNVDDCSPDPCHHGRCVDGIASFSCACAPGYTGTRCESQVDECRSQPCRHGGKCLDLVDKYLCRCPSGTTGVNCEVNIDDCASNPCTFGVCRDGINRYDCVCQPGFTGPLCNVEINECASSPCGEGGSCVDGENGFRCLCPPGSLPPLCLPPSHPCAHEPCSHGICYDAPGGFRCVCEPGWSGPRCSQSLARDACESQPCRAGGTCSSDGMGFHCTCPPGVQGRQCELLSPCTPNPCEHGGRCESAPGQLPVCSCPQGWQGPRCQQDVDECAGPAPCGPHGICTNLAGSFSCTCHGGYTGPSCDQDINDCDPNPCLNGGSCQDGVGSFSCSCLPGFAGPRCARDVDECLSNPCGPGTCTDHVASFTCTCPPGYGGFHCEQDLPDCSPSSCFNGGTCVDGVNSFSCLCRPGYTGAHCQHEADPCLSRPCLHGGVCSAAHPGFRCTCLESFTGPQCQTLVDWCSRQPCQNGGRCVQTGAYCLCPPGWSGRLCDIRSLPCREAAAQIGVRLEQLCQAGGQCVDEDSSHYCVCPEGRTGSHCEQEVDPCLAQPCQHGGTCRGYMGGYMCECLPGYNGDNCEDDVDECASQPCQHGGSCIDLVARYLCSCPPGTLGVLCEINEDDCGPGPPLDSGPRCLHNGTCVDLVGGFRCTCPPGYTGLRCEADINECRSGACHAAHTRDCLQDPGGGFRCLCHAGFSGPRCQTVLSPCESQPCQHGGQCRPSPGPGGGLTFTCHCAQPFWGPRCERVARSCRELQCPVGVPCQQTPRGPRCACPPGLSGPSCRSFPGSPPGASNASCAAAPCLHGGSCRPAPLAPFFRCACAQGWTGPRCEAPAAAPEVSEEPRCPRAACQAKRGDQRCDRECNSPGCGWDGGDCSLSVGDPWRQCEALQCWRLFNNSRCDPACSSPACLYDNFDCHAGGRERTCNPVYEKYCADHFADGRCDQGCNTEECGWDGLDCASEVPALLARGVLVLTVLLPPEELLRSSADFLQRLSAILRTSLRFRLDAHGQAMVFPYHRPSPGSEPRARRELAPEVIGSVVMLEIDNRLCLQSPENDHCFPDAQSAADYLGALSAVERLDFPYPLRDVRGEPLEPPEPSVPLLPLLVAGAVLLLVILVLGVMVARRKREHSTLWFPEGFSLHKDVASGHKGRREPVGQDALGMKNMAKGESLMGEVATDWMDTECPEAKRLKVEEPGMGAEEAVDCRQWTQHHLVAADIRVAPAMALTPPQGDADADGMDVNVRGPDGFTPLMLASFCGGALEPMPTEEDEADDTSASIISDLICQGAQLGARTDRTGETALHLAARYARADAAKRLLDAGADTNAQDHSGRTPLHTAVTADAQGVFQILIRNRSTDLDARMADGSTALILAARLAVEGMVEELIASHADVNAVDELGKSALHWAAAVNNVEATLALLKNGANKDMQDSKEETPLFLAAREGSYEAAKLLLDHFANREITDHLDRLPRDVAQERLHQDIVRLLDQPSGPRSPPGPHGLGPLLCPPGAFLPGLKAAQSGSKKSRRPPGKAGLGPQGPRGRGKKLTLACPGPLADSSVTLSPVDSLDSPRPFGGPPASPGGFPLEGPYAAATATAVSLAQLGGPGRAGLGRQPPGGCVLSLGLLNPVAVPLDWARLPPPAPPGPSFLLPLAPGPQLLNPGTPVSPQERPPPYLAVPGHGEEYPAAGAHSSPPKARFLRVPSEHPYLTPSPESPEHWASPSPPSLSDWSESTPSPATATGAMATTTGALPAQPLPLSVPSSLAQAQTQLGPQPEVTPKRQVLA
# [10] = probe aEGFR binding to arrayed compounds – biochemical, biotinylated probe, 635/667 nm fluorescence, primary screen (AID 1097); conditions: small-molecule microarray, higher = more signal;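 note: probe is a biotinylated anti-EGFR antibody binding compounds printed on slides; score combines fluorescence near 667 nm and signal to noise of each spot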
# [11] = test system: Plasmodium falciparum Sir2 (PF13_0152, Sir2A); assay: Plasmodium falciparum Sir2A binding compounds – biochemical, small-molecule microarray, 635 nm fluorescence, primary screen (AID 1098); conditions: fluorescence 635 nm, higher = more signal;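 note: score merges spot fluorescence intensity with its signal-to-noise ratio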
# [12] = probe aDKK1 binding to arrayed compounds – biochemical, biotinylated probe, 635/667 nm fluorescence, primary screen (AID 1099); conditions: small-molecule microarray, higher = more signal;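 note: score merges 667nm spot fluorescence with signal to noise across triplicate slides; reference of the scale not given here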
# [13] = probe aCHRDL2 binding to arrayed compounds – biochemical, biotinylated probe, 635/667 nm fluorescence, primary screen (AID 1100); conditions: small-molecule microarray, higher = more signal
# [14] = change in splice reporter luminescence, either direction, cell-based, HEK293, spliceosome inhibition project, primary screen (AID 1101); conditions: HEK293 splicing luciferase reporter, 24 h, higher = more signal, called active from +8 up or from −8 down;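 note: HEK293 cells carrying a splicing-competent luciferase reporter gene; test concentration not given here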
# [15] = target: Fibroblast growth factor 10 (Homo sapiens) (UniProt O15520); assay: compounds binding fibroblast growth factor 10 – biochemical, small-molecule microarray, 635 nm fluorescence, primary screen (AID 1102); conditions: FGF10 binding, fluorescence 635 nm, higher = more signal
# Chain of Fibroblast growth factor 10 (Homo sapiens) (O15520 whole entry, looked up): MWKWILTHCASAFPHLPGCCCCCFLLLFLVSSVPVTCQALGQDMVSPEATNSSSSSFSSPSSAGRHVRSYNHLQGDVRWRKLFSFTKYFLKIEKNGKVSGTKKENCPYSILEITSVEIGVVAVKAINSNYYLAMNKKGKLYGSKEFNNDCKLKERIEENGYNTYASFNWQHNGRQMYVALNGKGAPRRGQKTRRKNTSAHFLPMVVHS
# [16] = test system: glycogen synthase kinase-3 (GSK3A per assay name; protocol says GSK3B); assay: compounds binding glycogen synthase kinase-3 – biochemical, small-molecule microarray, 635 nm fluorescence, GSK3A, primary screen (AID 1103); conditions: fluorescence 635 nm, higher = more signal; note: the record names both GSK3A and GSK3B
# [17] = target: Epidermal growth factor receptor (Homo sapiens) (UniProt P00533); assay: compounds binding epidermal growth factor receptor – biochemical, small-molecule microarray, 635 nm fluorescence, primary screen (AID 1104); conditions: EGFR binding, higher = more signal;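 note: score merges 667 nm emission intensity with spot signal to noise over triplicate slides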
# Chain of Epidermal growth factor receptor (Homo sapiens) (P00533 whole entry, looked up): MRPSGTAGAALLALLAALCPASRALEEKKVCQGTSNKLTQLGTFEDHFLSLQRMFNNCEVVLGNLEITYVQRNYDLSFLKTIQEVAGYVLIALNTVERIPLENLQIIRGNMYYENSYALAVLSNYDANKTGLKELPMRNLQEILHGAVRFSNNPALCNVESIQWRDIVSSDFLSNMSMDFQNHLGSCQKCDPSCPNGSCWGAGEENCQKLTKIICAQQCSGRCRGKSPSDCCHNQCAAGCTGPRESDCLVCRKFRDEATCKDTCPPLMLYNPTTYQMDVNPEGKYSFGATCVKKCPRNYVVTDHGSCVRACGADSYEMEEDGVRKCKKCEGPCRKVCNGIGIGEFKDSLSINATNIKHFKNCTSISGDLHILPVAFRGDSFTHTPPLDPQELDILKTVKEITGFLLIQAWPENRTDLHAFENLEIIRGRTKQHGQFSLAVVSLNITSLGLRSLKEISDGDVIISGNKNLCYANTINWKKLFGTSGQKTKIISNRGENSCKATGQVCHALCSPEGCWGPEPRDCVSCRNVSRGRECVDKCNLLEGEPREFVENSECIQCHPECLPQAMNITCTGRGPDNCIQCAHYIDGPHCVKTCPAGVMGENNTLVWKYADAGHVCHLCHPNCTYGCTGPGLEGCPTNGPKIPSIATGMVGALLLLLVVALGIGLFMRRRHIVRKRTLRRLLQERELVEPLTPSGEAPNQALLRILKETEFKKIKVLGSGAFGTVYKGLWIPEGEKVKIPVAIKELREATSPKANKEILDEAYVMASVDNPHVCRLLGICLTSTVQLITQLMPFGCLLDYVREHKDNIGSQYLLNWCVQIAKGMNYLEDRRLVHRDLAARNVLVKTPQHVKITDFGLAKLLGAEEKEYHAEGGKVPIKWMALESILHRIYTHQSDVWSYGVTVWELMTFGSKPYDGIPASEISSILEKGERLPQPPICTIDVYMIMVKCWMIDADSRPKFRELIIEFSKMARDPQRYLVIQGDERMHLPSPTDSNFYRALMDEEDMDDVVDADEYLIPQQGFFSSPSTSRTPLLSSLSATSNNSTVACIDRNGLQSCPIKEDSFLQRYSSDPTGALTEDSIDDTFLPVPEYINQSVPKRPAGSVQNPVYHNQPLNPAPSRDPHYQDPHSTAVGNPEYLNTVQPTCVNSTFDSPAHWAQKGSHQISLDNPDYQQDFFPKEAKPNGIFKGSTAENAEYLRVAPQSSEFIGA
# [18] = target: Follistatin-related protein 3 (Homo sapiens) (UniProt O95633); assay: compounds binding follistatin-related protein 3 – biochemical, small-molecule microarray, 635 nm fluorescence, primary screen (AID 1105); conditions: FSTL3 binding, higher = more signal;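 note: score merges emission near 667 nm and signal to noise per printed spot across three slides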
# Chain of Follistatin-related protein 3 (Homo sapiens) (O95633 whole entry, looked up): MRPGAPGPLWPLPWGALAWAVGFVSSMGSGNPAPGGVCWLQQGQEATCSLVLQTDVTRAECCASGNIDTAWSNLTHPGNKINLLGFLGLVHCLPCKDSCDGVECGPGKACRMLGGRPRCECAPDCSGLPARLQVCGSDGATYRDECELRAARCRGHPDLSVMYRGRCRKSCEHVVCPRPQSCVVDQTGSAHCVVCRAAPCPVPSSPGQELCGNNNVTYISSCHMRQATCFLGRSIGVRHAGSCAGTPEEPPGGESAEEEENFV
# [19] = target: Dickkopf-related protein 1 (Homo sapiens) (UniProt O94907); assay: small molecules binding DKK1 protein – biochemical, small-molecule microarray, 635 nm fluorescence scan, primary screen (AID 1106); conditions: higher = more signal;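 note: score merges emission near 667 nm with signal to noise over three replicate slides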
# Chain of Dickkopf-related protein 1 (Homo sapiens) (O94907 whole entry, looked up): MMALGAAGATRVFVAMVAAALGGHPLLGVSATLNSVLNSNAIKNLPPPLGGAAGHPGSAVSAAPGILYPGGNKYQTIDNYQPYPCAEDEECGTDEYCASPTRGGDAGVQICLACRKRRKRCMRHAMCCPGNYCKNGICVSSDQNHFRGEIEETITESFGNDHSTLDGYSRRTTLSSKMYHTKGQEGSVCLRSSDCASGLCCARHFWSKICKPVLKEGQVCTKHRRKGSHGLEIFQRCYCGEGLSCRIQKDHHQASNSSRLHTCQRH
# [20] = test system: Inhibin beta A chain (activin A); assay: small molecules binding activin A – biochemical, small-molecule microarray, 635 nm fluorescence scan, primary screen (AID 1107); conditions: INHBA, higher = more signal;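 note: mouse activin A protein probed at 4.33 µg/mL on printed slides; score merges bound-protein fluorescence near 667 nm with spot signal-to-noise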
smiles,measurement,setting,value
O=C1[C@H]2[C@H]3[C@H](O)[C@H](O)CC(=NOCc4ccccc4)[C@H]3CC[C@H]2C(=O)N1c1ccc(F)cc1F,composite z-score,[1],-0.129
same,z-score,[2],-1.3 (inactive)
same,z-score,[3],-0.128 (inactive)
same,z-score,[4],-0.982 (inactive)
same,composite z-score,[5],-0.089
same,z-score,[6],0.358 (inactive)
same,composite z-score,[7],-0.373
same,composite z-score,[8],-0.153
same,composite z-score,[9],-0.367
same,composite z-score,[10],-0.0936
same,composite z-score,[11],-0.183
same,composite z-score,[12],-0.268
same,composite z-score,[13],-0.675
same,z-score,[14],-0.772 (inactive)
same,composite z-score,[15],0.266
same,composite z-score,[16],0.167
same,composite z-score,[17],0.534
same,composite z-score,[18],-0.0913
same,composite z-score,[19],0.0949
same,composite z-score,[20],-0.364
O=C1[C@H]2[C@H]3[C@H](O)[C@H](O)CC(=NOCc4ccccc4)[C@@H]3CC[C@H]2C(=O)N1Cc1ccccc1,composite z-score,[1],0.0044
same,z-score,[2],-0.132 (inactive)
same,z-score,[3],-0.176 (inactive)
same,z-score,[4],-1.41 (inactive)
same,composite z-score,[5],0.577
same,z-score,[6],0.263 (inactive)
same,composite z-score,[7],-0.21
same,composite z-score,[8],0.656
same,composite z-score,[9],0.797
same,composite z-score,[10],-0.0828
same,composite z-score,[11],-0.935
same,composite z-score,[12],-0.206
same,composite z-score,[13],-0.571
same,z-score,[14],-0.491 (inactive)
same,composite z-score,[15],0.43
same,composite z-score,[16],0.75
same,composite z-score,[17],0.453
same,composite z-score,[18],0.58
same,composite z-score,[19],0.544
same,composite z-score,[20],-0.359
O=C1O[C@@H](c2ccccc2)[C@@H](c2ccccc2)N2[C@@H](c3ccc(O)cc3)[C@]3(C(=O)Nc4ccccc43)[C@@H](C(=O)O)[C@H]12,composite z-score,[1],1.24
same,z-score,[2],0.462 (inactive)
same,z-score,[3],-0.253 (inactive)
same,z-score,[4],-0.408 (inactive)
same,composite z-score,[5],2.45
same,z-score,[6],1.14 (inactive)
same,composite z-score,[7],-0.0753
same,composite z-score,[8],-0.335
same,composite z-score,[9],0.166
same,composite z-score,[10],-0.041
same,composite z-score,[11],1.1
same,composite z-score,[12],0.74
same,composite z-score,[13],0.91
same,z-score,[14],0.451 (inactive)
same,composite z-score,[15],-0.0962
same,composite z-score,[16],0.536
same,composite z-score,[17],-0.111
same,composite z-score,[18],-0.0238
same,composite z-score,[19],-0.465
same,composite z-score,[20],0.385
CC(C)=CCCC(C)=CCON=C1[C@H]2CCn3c(=O)n(C)c(=O)n3[C@H]2[C@H](O)[C@@H]2O[C@H]12,composite z-score,[1],1.14
same,z-score,[2],-0.0766 (inactive)
same,z-score,[3],0.418 (inactive)
same,z-score,[4],0.407 (inactive)
same,composite z-score,[5],0.393
same,z-score,[6],0.604 (inactive)
same,composite z-score,[7],0.0315
same,composite z-score,[8],1.18
same,composite z-score,[9],0.651
same,composite z-score,[10],0.081
same,composite z-score,[11],0.819
same,composite z-score,[12],-0.317
same,composite z-score,[13],-0.378
same,z-score,[14],0.709 (inactive)
same,composite z-score,[15],0.868
same,composite z-score,[16],1.26
same,composite z-score,[17],0.779
same,composite z-score,[18],1.05
same,composite z-score,[19],0.921
same,composite z-score,[20],0.832
O=C1[C@H]2[C@H]3[C@H](O)[C@H](O)CC(=NO[C@@H]4O[C@H](CO)[C@@H](O)[C@H](O)[C@H]4O)[C@@H]3CC[C@H]2C(=O)N1Cc1ccc2c(c1)OCO2,composite z-score,[1],0.843
same,z-score,[2],-0.0622 (inactive)
same,z-score,[3],0.374 (inactive)
same,z-score,[4],0.35 (inactive)
same,composite z-score,[5],1.55
same,z-score,[6],-0.244 (inactive)
same,composite z-score,[7],-0.0991
same,composite z-score,[8],0.388
same,composite z-score,[9],0.786
same,composite z-score,[10],-0.0007
same,composite z-score,[11],0.456
same,composite z-score,[12],-0.174
same,composite z-score,[13],-0.576
same,z-score,[14],0.0977 (inactive)
same,composite z-score,[15],0.422
same,composite z-score,[16],0.708
same,composite z-score,[17],0.4
same,composite z-score,[18],0.521
same,composite z-score,[19],0.921
same,composite z-score,[20],-0.292
CCCNC(=O)OC[C@H]1O[C@H](CCON=C2[C@H]3CCn4c(=O)n(-c5ccccc5)c(=O)n4[C@H]3[C@H](O)[C@@H]3O[C@H]23)C=C[C@@H]1Oc1ccc(OC)cc1,composite z-score,[1],0.615
same,z-score,[2],-0.285 (inactive)
same,z-score,[3],0.0063 (inactive)
same,z-score,[4],-0.0824 (inactive)
same,composite z-score,[5],0.507
same,z-score,[6],0.317 (inactive)
same,composite z-score,[7],-0.234
same,composite z-score,[8],0.388
same,composite z-score,[9],0.242
same,composite z-score,[10],-0.253
same,composite z-score,[11],0.357
same,composite z-score,[12],-0.139
same,composite z-score,[13],-0.182
same,z-score,[14],-0.374 (inactive)
same,composite z-score,[15],0.2
same,composite z-score,[16],0.343
same,composite z-score,[17],-0.0629
same,composite z-score,[18],0.493
same,composite z-score,[19],0.378
same,composite z-score,[20],0.103
CC(=O)OC[C@H]1O[C@@H](ON=C(C)CCN2CCc3nc(-c4ccccc4)c(-c4ccccc4)cc3C2)[C@H](OC(C)=O)[C@@H](OC(C)=O)[C@@H]1OC(C)=O,composite z-score,[1],1.51
same,z-score,[2],0.0264 (inactive)
same,z-score,[3],-1.03 (inactive)
same,z-score,[4],-3.53 (inactive)
same,composite z-score,[5],2.27
same,z-score,[6],-0.395 (inactive)
same,composite z-score,[7],0.0754
same,composite z-score,[8],0.591
same,composite z-score,[9],1.09
same,composite z-score,[10],0.0291
same,composite z-score,[11],0.625
same,composite z-score,[12],-0.119
same,composite z-score,[13],-0.413
same,z-score,[14],0.522 (inactive)
same,composite z-score,[15],0.917
same,composite z-score,[16],1.22
same,composite z-score,[17],0.525
same,composite z-score,[18],0.979
same,composite z-score,[19],0.525
same,composite z-score,[20],-0.0877
CCc1cccc(NC(=O)O[C@H]2[C@H](OC(=O)Nc3ccc4c(c3)OCO4)[C@@H](OC(=O)Nc3ccc4c(c3)OCO4)[C@@H](OC)O[C@@H]2CO)c1,composite z-score,[1],1.54
same,z-score,[2],1.41 (inactive)
same,z-score,[3],1.5 (inactive)
same,z-score,[4],-2.13 (inactive)
same,composite z-score,[5],3.59
same,z-score,[6],1.47 (inactive)
same,composite z-score,[7],0.166
same,composite z-score,[8],1.22
same,composite z-score,[9],1.08
same,composite z-score,[10],-0.0488
same,composite z-score,[11],0.402
same,composite z-score,[12],-0.144
same,composite z-score,[13],-0.0627
same,z-score,[14],-0.637 (inactive)
same,composite z-score,[15],1.38
same,composite z-score,[16],1.35
same,composite z-score,[17],0.446
same,composite z-score,[18],1.32
same,composite z-score,[19],0.583
same,composite z-score,[20],0.863
O=C1C2C=CC(C(O)c3ccc([N+](=O)[O-])cc3)N(Nc3ccc([N+](=O)[O-])cc3)C2C(=O)N1c1ccccc1 (stereo not given),composite z-score,[1],1.46
same,z-score,[2],0.664 (inactive)
same,z-score,[3],1.53 (inactive)
same,z-score,[4],3.26 (inactive)
same,composite z-score,[5],3.28
same,z-score,[6],-0.956 (inactive)
same,composite z-score,[7],0.198
same,composite z-score,[8],-0.238
same,composite z-score,[9],1.04
same,composite z-score,[10],0.387
same,composite z-score,[11],0.867
same,composite z-score,[12],0.969
same,composite z-score,[13],0.539
same,z-score,[14],-0.291 (inactive)
same,composite z-score,[15],0.818
same,composite z-score,[16],1.29
same,composite z-score,[17],0.301
same,composite z-score,[18],0.255
same,composite z-score,[19],-0.12
same,composite z-score,[20],0.69
